# Source: PubChem (National Center for Advancing Translational Sciences (NCATS))
# UbGFP stabilizer: ubiquitin-GFP accumulation via proteasome inhibition | Potency, µM (series often up to 45.9 µM), for the others: at the highest dose activation (GFP accumulation), hits mostly activators | Ubiquitin-GFP reporter cells, proteasome inhibition, GFP fluorescence; response scale: untreated = 0%, 10 µM MG-132 = 100% | 67,000 tested, under 10 active; active = well fitted activation curve with a large enough effect, not every such curve was filed as active; inconclusive = small, poorly fitted or top-dose-only effect, or another doubt; inactive = no such curve, though single readings can be large or run the other way; also: potency is read from the fitted curve at half-maximal effect
#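 Proteasome block read as GFP accumulation: ubiquitin(G76V)-GFP U2OS cells exposed to compound (2.9 nM–46 uM) for 4 hr at 37 C. Normalization used untreated cells as 0% and 10 uM MG-132 as 100%; concentration-response curves fitted.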
# GFP derepression: epigenetic GFP locus derepression in mouse cells. actives 0.09% (n = 68,000). Potency, µM (top dose mostly 46.1 µM), without a hit: at the highest dose GFP derepression (activation). AID 597. mouse C127i GFP locus derepression, cytometry, 30 h; also: % of control where 0% means no effect
#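 Locus derepression in mouse mammary C127i cells whose integrated CMV-GFP reporter is normally silent; GFP expression after 30 h compound treatment was quantified by counting fluorescent cells.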
# HBB splice mod: alters splicing of the hemoglobin beta chain. HBB splicing reporter cell assay, activation; EGFP reporter with mutant IVS2-654 intron; response scale: normalised to 500 nM splice-correcting PNA. actives 0.06% (n = 65,000). Potency, µM (titrated, usually from 46.1 µM), for inactives: at the top dose activation, usual class: activators; also: potency is read from the fitted curve at half-maximal effect; 0% is about no effect
#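 Compounds were applied for 2 days to HeLa EGFP-654 cells, 500/well in Optimem with 2% FCS. The reporter's EGFP is disrupted by mis-splicing of beta-globin intron IVS2-654. Readout: summed well GFP fluorescence from 488 nm laser scanning; reference was 500 nM antisense […] 654 PNA.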
# TSHR ag: TSH receptor (human) agonism; P16473; HEK293-CNG-TSHR cells (CNG channel as cAMP sensor), membrane potential dye, cAMP; Potency, µM (doses to about 57.1 µM), without a hit: at the top dose activation, usual class: activators; actives 0.48% (n = 73,000); active = well fitted activation curve with a large enough effect in the main read-out, with a control signal flat, not every such curve was filed as active; inconclusive = small, poorly fitted or top-dose-only effect, or a change in a side signal; inactive = no such curve, though single readings can be large or run the other way; % of control where 0% means no effect;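 also: the control signal comes from parental cells without the receptor; potency is read from the fitted curve at half-maximal effect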
# Target sequence (P16473 whole entry, looked up): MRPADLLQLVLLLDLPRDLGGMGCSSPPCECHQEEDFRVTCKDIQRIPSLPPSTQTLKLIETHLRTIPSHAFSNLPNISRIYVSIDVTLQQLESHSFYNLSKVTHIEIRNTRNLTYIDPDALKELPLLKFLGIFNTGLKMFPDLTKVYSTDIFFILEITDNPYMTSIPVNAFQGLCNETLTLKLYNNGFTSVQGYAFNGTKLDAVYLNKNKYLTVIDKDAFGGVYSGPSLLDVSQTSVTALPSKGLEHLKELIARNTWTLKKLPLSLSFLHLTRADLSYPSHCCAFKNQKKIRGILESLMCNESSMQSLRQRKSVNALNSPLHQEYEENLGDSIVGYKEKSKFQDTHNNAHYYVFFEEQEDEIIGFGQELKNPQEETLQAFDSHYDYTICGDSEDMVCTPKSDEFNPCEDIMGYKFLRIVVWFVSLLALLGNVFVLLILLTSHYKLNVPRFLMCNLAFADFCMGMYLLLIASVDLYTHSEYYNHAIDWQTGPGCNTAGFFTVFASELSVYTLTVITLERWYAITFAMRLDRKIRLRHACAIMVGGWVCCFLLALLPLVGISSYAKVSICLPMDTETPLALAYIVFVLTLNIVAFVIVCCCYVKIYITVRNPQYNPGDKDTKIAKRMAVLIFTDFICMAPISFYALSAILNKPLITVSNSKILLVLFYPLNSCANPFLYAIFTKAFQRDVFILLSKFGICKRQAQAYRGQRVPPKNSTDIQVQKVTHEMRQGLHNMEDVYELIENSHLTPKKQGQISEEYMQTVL
#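 HEK 293 cells stably expressing TSHR and a cAMP-gated CNG channel; parental CNG-only cells as counterscreen. Cells preloaded 60 min with membrane potential dye plus 100 uM RO 20-1724, then compound 30 min; fluorescence read at 590 nm.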
# HEK293 cAMP cs: counter-screen for TSHR agonists: cAMP increase in parental HEK293; parental HEK293 CNG cAMP sensor, membrane potential fluorescence; Potency, µM (series often up to 57.1 µM), for inactives: at the top dose activation, hits mostly activators; actives 2.5% (n = 73,000); also: potency is read from the fitted curve at half-maximal effect; % of control where 0% means no effect; nearly all actives have a fitted effect of over 55% in size
#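 Counterscreen for endogenous-receptor signalling: CNG-channel HEK 293 cells report cAMP rise by membrane depolarization. After 60 min dye equilibration with 100 uM RO 20-1724, compounds incubated 30 min before bottom-read fluorescence at 590 nm.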
# ERK AVP block: vasopressin-driven ERK pathway inhibition; HEK293-V1b, vasopressin-stimulated pERK AlphaScreen; Potency, µM (top dose mostly 57.5 µM), for the others: top-dose activity, negative = inhibition, usual class: inhibitors; actives 0.99% (n = 72,000); also: potency is read from the fitted curve at half-maximal effect; % is scaled to controls: 0 for no effect and ±100 for the full control effect; nearly all actives have a fitted effect of over 55% in size
#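 Overnight-seeded V1b-HEK293 cells in 1% FBS got compound, then vasopressin (25 nM final, 5 min, 37C), then lysis buffer. AlphaScreen detection of phospho-ERK; activity normalized to basal and full-stimulation controls.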
# * hit, by the source's call; u = inconclusive; x = no result shown; ! = not confirmed by another sample; [ ] = remark or other dose. Most compounds without a hit are left out; they make up all but 3.8% or so of the library. Unless noted, calls follow the shape of the dose curve; as a rule, active = well fitted curve in the direction sought with a large enough effect; inconclusive = small, poorly fitted or top-dose-only effect, or another doubt; inactive = no such curve, though single readings can be large; an effect the other way counts as inactive or inconclusive.
SMILES,UbGFP stabilizer,GFP derepression,HBB splice mod,TSHR ag,HEK293 cAMP cs,ERK AVP block
CC1(C)CC(=O)c2cc(C(=O)NCc3ccco3)c(=O)n(-c3ccc(Cl)cc3)c2C1,-5%,-2%,0%,u,u,-14%
CC[C@H]1C2=C3C(CC[C@H]4C(OCc5ccc(F)cc5C(F)(F)F)OC[C@](C)([C@@H]34)N(C(=O)OC(C)(C)C)C2)C2COC(=O)OCC21 (stereo not given in full),x,x,0%,5%,-11%,-1%
O=C(c1cccs1)c1no[n+]([O-])c1C(=O)c1cccs1,-10%,0%,5%,-5%,-4%,5µM*
CCn1c(CC(=O)Nc2ccccc2)nnc1SCC(=O)Nc1ccccc1C(=O)OC,2%,-2%,-1%,6%,4%,-14%
Cc1ccc(C)c(NC(=O)c2ccc3c(c2)N(Cc2ccc(F)cc2)C(=O)CS3=O)c1 (stereo not given),-3%,0%,-1%,u,32µM*,-2%
Cc1nc(NCc2ccccc2)c2nc(-c3ccccc3)n(CC3CCN(C)CC3)c2n1,4%,x,0%,18%,19%,9%
CN(C)c1ccc(C(c2nnnn2C(C)(C)C)N2CCc3ccccc3C2)cc1 (stereo not given),-4%,0%,x,u,16µM*,3%
CC(C)NC(=O)c1ccccc1-c1nc(-c2ccccc2Cl)no1,0%,6%,3%[1.84 µM],u,u,-20%
COc1ccc(CC(=O)Nc2cccc(-c3nnc(-c4ccccc4)o3)c2)cc1OC,-2%,-3%,-1%,x,29%,5µM*
Cc1nc(NCc2ccccc2)c2nc(-c3ccccc3)n(CCCN(C)C)c2n1,-7%,x,-1%,u,u,6%
C[C@@H](N)C1CCC(C(=O)Nc2ccncc2)CC1 (stereo not given in full),x,x,0%,-5%,-7%,-17%
C[C@H]1COC(=O)[C@H]2CCCN2C(=O)[C@@H](C)COC(=O)[C@H](Cc2ccccc2)NC1=O,x,x,1%[9.22 µM],-6%[11.4 µM],-3%[11.4 µM],1%[11.5 µM]
COC(=O)[C@@]1(Cc2ccc(F)cc2)[C@H]2c3cc(C(=O)N4CCCC4)n(Cc4cccc5ccccc45)c3C[C@H]2CN1C(=O)c1ccccc1,x,x,-1%,u,u,-23%
Cc1csc(NC(=O)CSc2nc3ccccc3c(=O)[nH]2)n1,2%,1%,x,11%,14%,-8%
N=c1sc2ccccc2n1CCS (tested in a mixture with another compound),4%[9.17 µM],-2%[9.22 µM],3%[9.22 µM],0%[11.4 µM],-9%[11.4 µM],1%[11.5 µM]
Cc1[nH]nc2c1-c1nc3ccccc3nc1C(C)(C)C2,3%,0%,-1%,10%,30%,13µM*
CCOc1ccc2c(ccc(/C=C\c3cc(C)c4cccnc4c3O)[n+]2C)c1,-4%[9.17 µM],6%[9.22 µM],1%[9.22 µM],0%[11.4 µM],12%[11.4 µM],-5%[11.5 µM]
COc1ccc(-c2c3c(=O)n(C)c(=O)n(C)c3cn2-c2cc(OC)ccc2OC)cc1,-3%,2%,-2%[57.5 µM],25µM*,14%,u
COc1ccccc1CNc1ncnc2ccc(-c3cccc(NS(C)(=O)=O)c3)cc12,8%,2%[9.22 µM],0%,27%,16%,16µM*
O=C(CCc1ccccc1)Nc1c(F)c(F)c(F)c(F)c1F,0%,2%,0%[9.22 µM],u,16µM*,19%
COc1cc2c(cc1OC)[C@@H]1C(=O)c3ccc4c(c3O[C@@H]1CO2)C=CC(C)(C)O4,4%,1%,x,u,20µM*,-28%
C=CCSCC(N)C(=O)O (stereo not given),x,x,x,x,x,17%
CCC(=O)N1CCc2cc(S(=O)(=O)N(CC)c3cccc(C)c3)ccc21,-6%,1%,0%,u,u,-8%
CCOC(=O)N/N=C1/C[C@@H](O)[C@@H](O)[C@@H]2[C@@H]3C(=O)N(c4cccc(Oc5ccccc5)c4)C(=O)[C@H]3CC[C@H]12,x,x,4%[9.22 µM],-7%[11.4 µM],-5%[11.4 µM],20%[11.5 µM]
CCCCn1c(NC(=O)CC)c(C#N)c2nc3ccccc3nc21,12%,-3%,0%,u,25µM*,-28%
SMILES,UbGFP stabilizer,GFP derepression,HBB splice mod,TSHR ag,HEK293 cAMP cs,ERK AVP block
Cc1ccc(NC(=O)CN(c2cc(C)cc(C)c2)S(=O)(=O)c2c(C)noc2C)nc1,17%,3%,-1%,u,20µM*,-12%
Cc1ccc(-c2nn3c(-c4ccco4)nnc3c3ccccc23)cc1S(=O)(=O)NCC1CCCO1 (stereo not given),x,6%,4%[0.369 µM],u,20µM*,-21%
C/C(CCC(=O)OC[C@@H]1O[C@H](C#Cc2ccccc2)C=C[C@@H]1Oc1ccc(C)cc1)=N/OC[C@@H](O)[C@H]1O[C@H]2OC(C)(C)O[C@H]2[C@@H]1O,x,x,1%[9.22 µM],-2%[11.4 µM],11%[11.4 µM],4%[11.5 µM]
CCN(CC)S(=O)(=O)c1cccc(-c2nnc(SCC(=O)c3cc(C)n(C)c3C)o2)c1,-4%,6%,0%[57.5 µM],u,16µM*,-2%
CCC(=O)N1CCN(c2nc(-c3ccccc3)c3c(c2C#N)CCCC3)CC1,5%[9.17 µM],-2%,5%[0.0738 µM],u,4µM*,u
CN(C)c1cc(NC(=O)CN2CCOCC2)c2ccccc2n1,-7%,x,0%,u,20µM*,10%
Cc1cc(C(=O)COC(=O)c2ccc3c(c2)OCO3)c(C)n1Cc1cccs1,-1%,2%,-3%,u,u,-5%
COc1ccc(S(=O)(=O)N2CCC(C(=O)N3CCc4ccccc4C3)CC2)cc1,2%,0%,1%,u,32µM*,4%
Cn1c(=O)[nH]c(=O)c2[nH]c(N(Cc3ccccc3)Cc3ccccc3)nc21,x,-2%,2%[0.369 µM],u,-36%,25µM*
CCOC(=O)c1ccccc1NC(=O)CSc1nnc(Cc2cccn2C)n1-c1ccc(C)cc1,6%,0%,-1%,u,32µM*,6%
CCCCC[C@H](O)C=C[C@H]1[C@H](O)CC(=O)[C@H]1CCCCCCC(=O)O,-1%,1%,x,u,0.01µM*,u
CC[C@@H]1CC(=O)N(SC[C@H](N)C(=O)O)C1=O,-3%[9.17 µM],4%[9.22 µM],-1%[9.22 µM],-3%[11.4 µM],1%[11.4 µM],-9%[11.5 µM]
CN1CCC2(CC1)CCN(C(=O)c1ccncc1)CC2,-6%,0%[9.22 µM],1%,-2%,5%,10%
CCO[Si](CCCN)(OCC)OCC,x,x,0%,3%,23%,22%
COc1ccc(CCNc2oc(COc3ccccc3F)nc2C#N)cc1,10%,0%,0%,u,20µM*,7%
CCN(CC)CCn1c(-c2ccccc2)nc2c(NCCO)nc(C)nc21,-5%,x,0%,6%,14%,-2%
COCCNC(=O)c1ccccc1-c1nc(-c2ccccc2OC)no1,-10%,-1%,2%,18%,6%,-27%
COc1ccc(S(=O)(=O)Cc2ccc(C(=O)N3CCN(c4ccc(Cl)cc4)CC3)o2)cc1,-9%,-3%,-1%,20µM*,18%,u
